Reference: the supplement of paper PMC10849652
The full data set covers some 8,800 targets. This sample favours those with a hit. About 0.5% of all pairs of compound and target were hits.

Legend:
Experiment in all cases: log2 fold change, soluble protein after heating vs DMSO (PISA); higher = thermal stabilisation; K562 lysate, 10 uM; active = over 0.2 and 3.5 SD of the protein, either way, in both replicates (recomputed)
[1] = compound: CS(=O)(=O)CCNCc1ccc(-c2ccc3ncnc(Nc4ccc(OCc5cccc(F)c5)c(Cl)c4)c3c2)o1 [lapatinib]
Summary of the method: (§1)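 The values are log-two fold changes in thermal stability compared with solvent controls and come from duplicates. They were obtained by TMTpro 16plex LC-MS/MS, with channel sums equalised, on the supernatant after 21,000xg for 90 min. That supernatant came from crude K562 extract at 1 mg/mL protein treated with 10 μM compound for 30 min, heated for 3 min across 48°C-58°C, pooled and brought to 0.5% NP-40 at 4°C.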

[2] = compound: Cc1cc(Nc2cc(N3CCN(C)CC3)nc(Sc3ccc(NC(=O)C4CC4)cc3)n2)n[nH]1 [tozasertib]
Summary of the method: as §1

[3] = compound: Cc1cn(-c2cc(NC(=O)c3ccc(C)c(Nc4nccc(-c5cccnc5)n4)c3)cc(C(F)(F)F)c2)cn1 [nilotinib]
Summary of the method: as §1

[4] = compound: Cc1nc(Nc2n[nH]c3c2CN(C(=O)N[C@H](CN(C)C)c2ccccc2)C3(C)C)c2sccc2n1
Summary of the method: as §1

[5] = compound: Cc1ncc(-c2ccnc(Nc3ccc(S(C)(=O)=O)cc3)n2)n1C(C)C
Summary of the method: as §1

[6] = compound: Cn1cncc1[C@@](N)(c1ccc(Cl)cc1)c1ccc2c(c1)c(-c1cccc(Cl)c1)cc(=O)n2C [tipifarnib]
Summary of the method: as §1

[7] = compound: NC(=O)c1cnc(N[C@@H]2CCCC[C@@H]2N)nc1Nc1cccc(-n2nccn2)c1
Summary of the method: as §1

[8] = compound: C[C@@H](Oc1cc(-c2cnn(C3CCNCC3)c2)cnc1N)c1c(Cl)ccc(F)c1Cl [crizotinib]
Summary of the method: as §1

[9] = compound: Cc1ccc(-n2nc(C(C)(C)C)cc2NC(=O)Nc2ccc(OCCN3CCOCC3)c3ccccc23)cc1 [doramapimod]
Summary of the method: as §1

[10] = compound: Cn1cc(CNCC2CCN(c3ncc(C(=O)NO)cn3)CC2)c2ccccc21 [quisinostat]
Summary of the method: as §1

[11] = compound: NC(=O)Nc1cc(-c2cccc(F)c2)sc1C(=O)N[C@H]1CCCNC1
Summary of the method: as §1

[12] = compound: CS(=O)(=O)N1CCN(Cc2cc3nc(-c4cccc5[nH]ncc45)nc(N4CCOCC4)c3s2)CC1 [pictilisib]
Summary of the method: as §1

[13] = compound: C[C@H](C1=CC=C(C=C1)C(=O)NC2=C3C=CNC3=NC=C2)N
Summary of the method: as §1

[14] = compound: C[C@H](Nc1ncnc2nc[nH]c12)c1cc2cccc(Cl)c2c(=O)n1-c1ccccc1 [duvelisib]
Summary of the method: as §1

[15] = compound: Cc1cc(Nc2cc(CN3CCOCC3)c3nc(C)c(Cc4ccc(Cl)cc4F)n3n2)n[nH]1 [gandotinib]
Summary of the method: as §1

[16] = compound: Cc1ccc(NC(=O)c2ccc(CN3CC[C@H](N(C)C)C3)c(C(F)(F)F)c2)cc1Nc1nccc(-c2cncnc2)n1 [bafetinib]
Summary of the method: as §1

[17] = compound: Cc1cccc(CC(=O)N2CCc3c2ccc(-c2cn(C)c4ncnc(N)c24)c3F)n1
Summary of the method: as §1

[18] = compound: Cc1nc(Nc2ncc(C(=O)Nc3c(C)cccc3Cl)s2)cc(N2CCN(CCO)CC2)n1 [dasatinib]
Summary of the method: as §1

[19] = compound: Cn1cc(-c2ccc3c(c2)CCN3C(=O)Cc2cccc(C(F)(F)F)c2)c2c(N)ncnc21
Summary of the method: as §1

[20] = compound: NC1(c2ccc(-c3nc4ccn5c(=O)[nH]nc5c4cc3-c3ccccc3)cc2)CCC1
Summary of the method: as §1

Measured: log2 fold change

TEC (UniProt P42680)
Chain of UniProt P42680 (P42680 whole entry, looked up): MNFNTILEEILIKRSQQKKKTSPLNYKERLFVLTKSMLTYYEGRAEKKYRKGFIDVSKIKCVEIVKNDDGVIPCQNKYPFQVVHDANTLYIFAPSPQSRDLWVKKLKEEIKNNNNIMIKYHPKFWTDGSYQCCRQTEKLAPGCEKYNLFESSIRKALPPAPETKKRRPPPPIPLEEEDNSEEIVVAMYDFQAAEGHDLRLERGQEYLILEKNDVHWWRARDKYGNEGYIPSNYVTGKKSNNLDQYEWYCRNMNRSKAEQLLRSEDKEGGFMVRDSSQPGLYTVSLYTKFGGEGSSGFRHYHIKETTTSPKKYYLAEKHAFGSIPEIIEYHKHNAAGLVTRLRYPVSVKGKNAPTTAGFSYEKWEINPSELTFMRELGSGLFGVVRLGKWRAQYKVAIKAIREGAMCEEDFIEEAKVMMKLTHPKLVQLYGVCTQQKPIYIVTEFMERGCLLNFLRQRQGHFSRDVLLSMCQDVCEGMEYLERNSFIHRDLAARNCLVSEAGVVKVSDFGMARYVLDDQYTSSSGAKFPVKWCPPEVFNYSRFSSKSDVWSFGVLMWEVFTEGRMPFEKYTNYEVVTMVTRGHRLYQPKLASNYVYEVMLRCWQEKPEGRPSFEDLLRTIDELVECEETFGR
inactive: [1] 0.007 | [2] -0.198 | [3] -0.047 | [4] 0.099 | [5] 0.019 | [6] 0.116 | [7] -0.039

TFPI isoform 2 (UniProt P10646)
Chain of UniProt P10646 (P10646 whole entry, looked up): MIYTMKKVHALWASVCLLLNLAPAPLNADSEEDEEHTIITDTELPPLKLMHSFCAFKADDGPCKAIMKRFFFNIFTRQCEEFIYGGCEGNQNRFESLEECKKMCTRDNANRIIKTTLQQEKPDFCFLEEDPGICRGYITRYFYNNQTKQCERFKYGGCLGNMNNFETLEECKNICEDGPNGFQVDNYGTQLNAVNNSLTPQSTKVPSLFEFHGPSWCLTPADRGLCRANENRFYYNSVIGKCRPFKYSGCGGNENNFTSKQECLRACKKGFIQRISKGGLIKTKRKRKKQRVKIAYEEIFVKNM
inactive: [8] 0.045 | [9] -0.121 | [10] -0.087 | [11] 0.082

TJP1 (UniProt G3V1L9)
inactive: [12] 0.157 | [8] 0.068 | [13] 0.027 | [14] -0.042 | [15] 0.071 | [9] -0.209 | [16] -0.047 | [17] 0.059 | [3] 0.093 | [4] 0.051 | [18] 0.083 | [5] 0.11 | [19] -0.139 | [10] 0.137 | [6] -0.078 | [11] 0.022 | [20] -0.08

TM2D3 (UniProt Q9BRN9)
Chain of UniProt Q9BRN9 (Q9BRN9 whole entry, looked up): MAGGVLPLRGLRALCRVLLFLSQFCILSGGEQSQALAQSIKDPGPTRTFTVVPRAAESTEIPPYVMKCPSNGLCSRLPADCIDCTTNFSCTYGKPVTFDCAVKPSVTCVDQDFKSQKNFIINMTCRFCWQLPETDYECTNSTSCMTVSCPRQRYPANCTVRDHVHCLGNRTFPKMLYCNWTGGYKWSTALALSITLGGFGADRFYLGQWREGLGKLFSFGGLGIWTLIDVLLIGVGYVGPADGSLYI
active: [13] -0.836
inactive: [12] 0.069 | [15] 0.329 | [2] -0.075 | [16] 0.048 | [17] 0.348 | [20] -0.09

TEDC1 (UniProt Q86SX3)
Chain of UniProt Q86SX3 (Q86SX3 whole entry, looked up): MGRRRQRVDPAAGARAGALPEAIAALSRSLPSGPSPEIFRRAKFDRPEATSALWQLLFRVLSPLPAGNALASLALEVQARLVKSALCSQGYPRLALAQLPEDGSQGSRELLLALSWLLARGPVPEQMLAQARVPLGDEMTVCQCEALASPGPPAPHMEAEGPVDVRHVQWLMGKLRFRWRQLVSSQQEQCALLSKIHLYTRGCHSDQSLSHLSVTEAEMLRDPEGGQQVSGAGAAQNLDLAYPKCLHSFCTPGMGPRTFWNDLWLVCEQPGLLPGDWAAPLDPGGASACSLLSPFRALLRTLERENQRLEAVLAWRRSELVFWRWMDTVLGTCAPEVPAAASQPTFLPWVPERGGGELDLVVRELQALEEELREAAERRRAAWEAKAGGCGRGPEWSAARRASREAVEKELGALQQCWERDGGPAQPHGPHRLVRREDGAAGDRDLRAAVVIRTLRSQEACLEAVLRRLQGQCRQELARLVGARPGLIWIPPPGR
inactive: [1] -0.064 | [8] -0.078 | [14] 0.159 | [2] -0.103 | [9] 0.009 | [3] 0.015 | [4] -0.016 | [18] 0.087 | [5] -0.038 | [19] 0.05 | [10] 0.161 | [6] -0.049 | [11] -0.074 | [7] 0.104 | [20] -0.022

TGFBR1 isoform 2 (UniProt P36897)
Chain of UniProt P36897 (P36897 whole entry, looked up): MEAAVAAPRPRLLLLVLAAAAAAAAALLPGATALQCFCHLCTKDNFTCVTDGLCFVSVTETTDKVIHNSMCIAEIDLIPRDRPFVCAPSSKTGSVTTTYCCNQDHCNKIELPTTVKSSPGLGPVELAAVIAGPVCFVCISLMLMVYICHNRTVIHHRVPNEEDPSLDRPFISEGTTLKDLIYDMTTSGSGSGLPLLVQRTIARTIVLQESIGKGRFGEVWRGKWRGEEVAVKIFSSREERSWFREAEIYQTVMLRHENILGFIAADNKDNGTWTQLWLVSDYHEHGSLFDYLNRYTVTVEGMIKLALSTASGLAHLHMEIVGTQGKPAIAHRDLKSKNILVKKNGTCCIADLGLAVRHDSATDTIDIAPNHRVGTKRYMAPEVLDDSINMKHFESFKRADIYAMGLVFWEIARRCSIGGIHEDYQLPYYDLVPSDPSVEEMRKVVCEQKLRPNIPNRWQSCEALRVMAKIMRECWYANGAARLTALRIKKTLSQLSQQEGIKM
inactive: [14] -0.004 | [2] 0.022 | [19] -0.03 | [20] -0.117

U2AF1L5 (UniProt P0DN76)
inactive: [1] 0.091 | [14] 0.021 | [15] 0.114 | [2] 0.207 | [17] 0.342 | [3] -0.033 | [4] 0.061 | [18] -0.012 | [5] 0.077 | [19] 0.026 | [6] -0.01 | [7] 0.009 | [20] -0.022
active: [13] -0.904

TMPO isoform 2 (UniProt P42167)
Chain of UniProt P42167 (P42167 whole entry, looked up): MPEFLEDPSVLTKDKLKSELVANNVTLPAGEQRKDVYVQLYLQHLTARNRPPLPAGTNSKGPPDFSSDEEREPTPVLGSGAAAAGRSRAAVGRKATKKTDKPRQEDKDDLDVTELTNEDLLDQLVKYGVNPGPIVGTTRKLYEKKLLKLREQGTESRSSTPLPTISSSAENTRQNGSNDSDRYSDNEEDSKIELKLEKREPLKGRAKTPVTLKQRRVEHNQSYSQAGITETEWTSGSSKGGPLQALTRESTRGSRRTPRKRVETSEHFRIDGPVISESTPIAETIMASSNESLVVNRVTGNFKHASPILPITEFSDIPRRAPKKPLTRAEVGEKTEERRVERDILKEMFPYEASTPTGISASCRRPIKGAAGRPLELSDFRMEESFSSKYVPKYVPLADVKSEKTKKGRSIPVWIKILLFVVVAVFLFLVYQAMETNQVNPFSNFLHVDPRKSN
inactive: [12] 0.04 | [14] -0.041 | [2] -0.029 | [16] -0.026 | [18] -0.042 | [19] -0.072

TMEM154 (UniProt Q6P9G4)
Chain of UniProt Q6P9G4 (Q6P9G4 whole entry, looked up): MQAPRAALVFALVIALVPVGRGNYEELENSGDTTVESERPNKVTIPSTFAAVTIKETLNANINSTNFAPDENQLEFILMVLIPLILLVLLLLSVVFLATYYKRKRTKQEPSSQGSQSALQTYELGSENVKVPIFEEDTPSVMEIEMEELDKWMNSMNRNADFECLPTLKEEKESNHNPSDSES
inactive: [8] 0.035 | [14] 0.039 | [2] 0.03 | [9] -0.146 | [18] 0.058 | [19] 0.07 | [10] 0.103 | [11] -0.101

TRAF7 (UniProt Q6Q0C0)
Chain of UniProt Q6Q0C0 (Q6Q0C0 whole entry, looked up): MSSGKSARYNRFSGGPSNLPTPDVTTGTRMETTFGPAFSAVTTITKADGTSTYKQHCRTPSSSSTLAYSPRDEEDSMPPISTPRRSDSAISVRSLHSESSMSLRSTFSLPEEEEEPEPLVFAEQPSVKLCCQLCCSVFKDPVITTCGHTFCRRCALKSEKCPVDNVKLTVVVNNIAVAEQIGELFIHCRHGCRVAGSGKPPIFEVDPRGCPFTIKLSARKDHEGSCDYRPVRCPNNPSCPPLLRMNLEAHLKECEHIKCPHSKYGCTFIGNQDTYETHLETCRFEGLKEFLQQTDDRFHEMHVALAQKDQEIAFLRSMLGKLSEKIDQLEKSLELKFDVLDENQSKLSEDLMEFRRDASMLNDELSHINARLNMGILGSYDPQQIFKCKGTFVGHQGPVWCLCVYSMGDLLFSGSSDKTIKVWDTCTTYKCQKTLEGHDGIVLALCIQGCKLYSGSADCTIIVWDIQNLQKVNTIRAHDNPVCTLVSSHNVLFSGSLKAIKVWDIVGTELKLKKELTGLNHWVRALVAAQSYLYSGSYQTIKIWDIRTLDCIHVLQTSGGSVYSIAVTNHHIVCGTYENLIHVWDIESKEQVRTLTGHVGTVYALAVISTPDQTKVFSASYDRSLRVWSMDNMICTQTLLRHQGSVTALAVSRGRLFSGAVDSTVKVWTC
inactive: [8] -0.01 | [13] -0.241 | [14] -0.029 | [15] -0.128 | [2] 0.124 | [9] 0.122 | [17] 0.127 | [3] 0.16 | [4] 0.027 | [18] -0.005 | [5] 0.154 | [19] 0.163 | [10] -0.035 | [6] -0.1 | [11] -0.033

UBAP2 (UniProt Q5JV08)
inactive: [3] -0.211 | [4] 0.172 | [5] 0.104 | [6] 0.133

UBAP2, A0A0D9SFI5
inactive: [8] -0.037 | [9] -0.056 | [10] 0.151 | [11] 0.111

TCF3 isoform 2 (UniProt P15923)
Chain of UniProt P15923 (P15923 whole entry, looked up): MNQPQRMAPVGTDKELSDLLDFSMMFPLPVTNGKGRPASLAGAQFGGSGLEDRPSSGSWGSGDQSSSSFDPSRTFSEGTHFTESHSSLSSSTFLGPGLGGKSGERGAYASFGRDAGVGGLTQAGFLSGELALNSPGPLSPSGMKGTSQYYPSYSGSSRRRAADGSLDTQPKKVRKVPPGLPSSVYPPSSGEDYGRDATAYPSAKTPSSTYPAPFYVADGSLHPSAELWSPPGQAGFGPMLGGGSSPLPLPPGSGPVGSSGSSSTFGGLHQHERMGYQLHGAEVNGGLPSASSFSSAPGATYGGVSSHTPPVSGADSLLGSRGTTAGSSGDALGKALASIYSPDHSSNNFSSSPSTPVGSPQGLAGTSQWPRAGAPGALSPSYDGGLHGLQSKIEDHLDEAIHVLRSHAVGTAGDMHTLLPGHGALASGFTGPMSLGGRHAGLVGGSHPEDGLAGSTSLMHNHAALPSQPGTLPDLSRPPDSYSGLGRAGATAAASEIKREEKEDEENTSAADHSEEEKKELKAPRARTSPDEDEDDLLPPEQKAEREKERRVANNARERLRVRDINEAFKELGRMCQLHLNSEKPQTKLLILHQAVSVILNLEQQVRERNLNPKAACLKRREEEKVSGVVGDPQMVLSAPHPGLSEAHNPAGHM
inactive: [8] -0.048 | [9] 0.092 | [10] -0.05 | [11] -0.005 | [20] -0.068

UBL5 (UniProt Q9BZL1)
Chain of UniProt Q9BZL1 (Q9BZL1 whole entry, looked up): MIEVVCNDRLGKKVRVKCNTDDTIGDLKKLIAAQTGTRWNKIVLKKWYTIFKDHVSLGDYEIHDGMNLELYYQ
inactive: [12] -0.036 | [8] 0.072 | [13] -0.194 | [14] -0.042 | [15] 0.042 | [2] 0.138 | [9] 0.013 | [16] -0.034 | [17] 0.104 | [3] 0.028 | [4] 0.154 | [18] 0.036 | [5] 0.018 | [19] 0.027 | [6] 0.031 | [11] -0.149 | [20] -0.013
active: [10] 0.341
